This is an account of results in PubChem BioAssay.

Assay [1] has as its target Nuclear receptor coactivator 3 (Homo sapiens) (UniProt Q9Y6Q9). Nature of the assay: SRC3 coactivator transcriptional activity inhibitors, confirmation, cell-based, luminescence, quadruplicate (AID 588792;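 active means mean inhibition over 43.08%, the solvent-only control mean plus 3 SD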;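 further: 0% = DMSO treated cells and 100% = gossypol at 36 µM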). The conditions noted are these: HEK293 GAL4-SRC3 luciferase reporter, at 3.6 µM, hits give high values.
Assay [2] relates to transactivating tegument protein VP16 (Human herpesvirus 1), Gal4-VP16 luciferase reporter. Nature of the assay: VP16 transactivation inhibitors, counter-screen for SRC3 inhibitor project, cell-based, luminescence, high throughput (AID 588794; in the data active means inhibition above about 30%). To be noted: mammalian cells, VP16-driven luciferase reporter luminescence; at 3.6 µM; hits give high values.
Assay [3] deals with Nuclear receptor coactivator 1 (Homo sapiens) (UniProt Q15788). Description: SRC1 coactivator transcriptional activity inhibitors, confirmation, cell-based, luminescence, quadruplicate (AID 588820;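 active means mean inhibition above 46.68%, the untreated control wells mean plus 3 SD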;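 further: 0% = DMSO wells and 100% = gossypol 36 µM treated wells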). The conditions noted are these: HEK293 GAL4-SRC1 luciferase reporter, at 3.6 µM, hits give high values.
Assay [4] can be described thus: VP16 transactivation inhibitors, counter-screen for SRC1 inhibitor project, cell-based, luminescence, high throughput (AID 588824). To be noted: cell-based VP16 transactivation luciferase luminescence; at 3.6 µM; hits give high values.
Assay [5] is described as follows: StAR promoter reporter inhibitors, counter-screen for LRH-1 inverse agonist project, cell-based, luminescence, high throughput (AID 651611; in the data active means inhibition above about 28%). To be noted: StAR promoter luciferase reporter counterscreen, at 3.6 µM, hits give high values.
Assay [6] concerns the target Nuclear receptor subfamily 5 group A member 2 (Homo sapiens) (UniProt O00482). Description: LRH-1 (NR5A2) inverse agonists, retest, confirmation, cell-based, luminescence (AID 651613; in the data active means inhibition above about 42%;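 further: HEK293T cells co-transfected with LRH-1 and StAR promoter luciferase reporter; 0% = vehicle wells and 100% = parental cells lacking receptor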). The conditions noted are these: cell-based LRH-1 luciferase reporter, inverse agonism; at 3.6 µM; hits give high values.
For assay [7], the target named is Steroidogenic factor 1 (Homo sapiens) (UniProt Q13285). Description: SF1 (NR5A1) inverse agonists, counter-screen for LRH-1 inverse agonist project, cell-based, luminescence, high throughput (AID 651614; in the data active means inhibition above about 44%;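 further: cells cotransfected with StAR promoter reporter and SF1 expression vector; 0% = vehicle on cells with receptor and 100% = vehicle on cells lacking receptor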). To be noted: cell-based SF1 luciferase reporter, at 3.6 µM, hits give high values.
Assay [8] is described as follows: VP16 transactivation reporter inhibitors, counter-screen for LRH-1 inverse agonist project, cell-based, luminescence, high throughput (AID 651615; in the data active means inhibition above about 33%). To be noted: Gal4-VP16 luciferase reporter cells, at 3.6 µM, hits give high values.
Assay [9] deals with transactivating tegument protein VP16 (Human herpesvirus 1). Nature of the assay: VP16 transactivation reporter inhibitors, counter-screen for SRC2 inhibitor project, cell-based, luminescence, single concentration (AID 652007; in the data active means inhibition above about 36%). To be noted: cell-based VP16 transactivation luciferase reporter, at 8.9 µM, hits give high values.
In assay [10] the target is Nuclear receptor coactivator 2 (Homo sapiens) (UniProt Q15596). Nature of the assay: SRC2 coactivator transcriptional activity inhibitors, confirmation, cell-based, luminescence, HEK293, triplicate (AID 652008;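 active means mean inhibition above 46.5%, the solvent-only control mean plus 3 SD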;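 further: 0% = DMSO-treated cells and 100% = Gossypol at 36 µM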). The conditions noted are these: HEK293 GAL4-SRC2 luciferase reporter, at 8.9 µM, hits give high values.
The nature of assay [11]: Gal4-VP16 luciferase reporter inhibitors, counter-screen for COUP-TFII antagonist project, cell-based, luminescence, HEK293 (AID 687007; in the data active means inhibition above about 13%). To be noted: at 8.5 µM, hits give high values.
The target in assay [12] is COUP transcription factor 2 (Homo sapiens) (UniProt P24468). Nature of the assay: NR2F2 transcriptional activity inhibitors, confirmation, cell-based, luciferase reporter, HEK293, triplicate (AID 687008;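 active means mean inhibition over three repeats above a set limit taken from the earlier primary screen, cut at about 38% in these data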;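 further: 100% = cells given the luciferase reporter alone without the COUP-TF2 vector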). The conditions noted are these: HEK293 NGFI-A luciferase reporter, luminescence; at 8.5 µM; hits give high values.

Structures are written as SMILES. “And” between values parts separate entries of the source, which are not always exact repeats. Identical values can stand only once. Unmarked numbers belong to inactive results. This is one part of the list. The source made the active and inactive calls. Unless noted, no stated cut-off is given here; in the data, active means inhibition above about 25%; inactive means the rest.

Nuclear receptor coactivator 1 (Homo sapiens), sequence (Q15788 whole entry, looked up, the tested form may be a part): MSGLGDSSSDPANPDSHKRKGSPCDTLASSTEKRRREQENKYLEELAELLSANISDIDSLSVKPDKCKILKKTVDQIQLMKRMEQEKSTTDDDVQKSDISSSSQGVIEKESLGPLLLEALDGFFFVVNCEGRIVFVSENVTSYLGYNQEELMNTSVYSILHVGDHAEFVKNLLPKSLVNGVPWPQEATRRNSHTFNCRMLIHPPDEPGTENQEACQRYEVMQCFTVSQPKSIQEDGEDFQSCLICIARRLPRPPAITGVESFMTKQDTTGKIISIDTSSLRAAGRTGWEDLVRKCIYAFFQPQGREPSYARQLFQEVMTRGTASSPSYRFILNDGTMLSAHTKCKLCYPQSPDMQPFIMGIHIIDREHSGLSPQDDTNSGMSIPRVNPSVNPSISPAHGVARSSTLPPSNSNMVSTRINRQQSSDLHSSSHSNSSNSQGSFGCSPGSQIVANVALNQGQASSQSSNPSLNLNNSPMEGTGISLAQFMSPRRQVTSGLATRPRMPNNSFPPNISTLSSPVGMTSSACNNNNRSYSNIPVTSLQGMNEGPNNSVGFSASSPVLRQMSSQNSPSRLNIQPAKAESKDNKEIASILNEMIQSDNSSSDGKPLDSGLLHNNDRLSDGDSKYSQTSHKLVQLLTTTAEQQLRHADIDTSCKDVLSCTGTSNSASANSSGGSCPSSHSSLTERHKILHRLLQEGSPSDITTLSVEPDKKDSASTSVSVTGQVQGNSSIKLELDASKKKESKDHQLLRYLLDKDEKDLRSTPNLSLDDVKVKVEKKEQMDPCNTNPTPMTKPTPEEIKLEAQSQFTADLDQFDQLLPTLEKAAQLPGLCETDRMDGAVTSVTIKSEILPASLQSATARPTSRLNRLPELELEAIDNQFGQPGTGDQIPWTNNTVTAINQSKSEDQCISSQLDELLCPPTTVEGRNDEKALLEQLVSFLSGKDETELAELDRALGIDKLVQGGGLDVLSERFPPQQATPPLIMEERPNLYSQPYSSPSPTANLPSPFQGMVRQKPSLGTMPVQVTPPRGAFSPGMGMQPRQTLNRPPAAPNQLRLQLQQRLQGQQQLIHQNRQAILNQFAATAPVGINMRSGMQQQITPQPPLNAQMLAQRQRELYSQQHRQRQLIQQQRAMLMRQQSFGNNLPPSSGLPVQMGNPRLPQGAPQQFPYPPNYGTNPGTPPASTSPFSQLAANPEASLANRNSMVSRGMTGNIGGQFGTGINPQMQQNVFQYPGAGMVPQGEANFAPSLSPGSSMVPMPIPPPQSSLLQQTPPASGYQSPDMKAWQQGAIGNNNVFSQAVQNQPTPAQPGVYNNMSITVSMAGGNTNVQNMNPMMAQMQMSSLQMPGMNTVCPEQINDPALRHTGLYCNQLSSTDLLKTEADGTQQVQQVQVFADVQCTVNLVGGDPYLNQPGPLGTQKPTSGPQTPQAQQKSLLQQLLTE
Nuclear receptor subfamily 5 group A member 2 (Homo sapiens), sequence (O00482 whole entry, looked up): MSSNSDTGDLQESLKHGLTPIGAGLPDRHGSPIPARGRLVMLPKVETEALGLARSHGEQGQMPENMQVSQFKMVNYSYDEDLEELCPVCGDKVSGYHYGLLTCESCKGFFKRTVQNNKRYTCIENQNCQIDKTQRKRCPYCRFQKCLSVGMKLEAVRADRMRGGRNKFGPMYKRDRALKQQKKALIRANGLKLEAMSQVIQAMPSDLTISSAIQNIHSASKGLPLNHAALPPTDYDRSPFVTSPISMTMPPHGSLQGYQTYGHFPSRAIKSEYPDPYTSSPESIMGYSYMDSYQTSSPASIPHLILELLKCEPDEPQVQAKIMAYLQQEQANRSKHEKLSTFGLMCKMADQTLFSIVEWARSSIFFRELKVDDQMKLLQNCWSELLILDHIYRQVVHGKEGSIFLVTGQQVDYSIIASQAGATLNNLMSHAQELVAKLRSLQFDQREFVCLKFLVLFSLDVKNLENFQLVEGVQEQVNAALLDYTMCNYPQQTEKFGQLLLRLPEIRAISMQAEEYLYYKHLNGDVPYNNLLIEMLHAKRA
Nuclear receptor coactivator 3 (Homo sapiens), sequence (Q9Y6Q9 whole entry, looked up, the tested form may be a part): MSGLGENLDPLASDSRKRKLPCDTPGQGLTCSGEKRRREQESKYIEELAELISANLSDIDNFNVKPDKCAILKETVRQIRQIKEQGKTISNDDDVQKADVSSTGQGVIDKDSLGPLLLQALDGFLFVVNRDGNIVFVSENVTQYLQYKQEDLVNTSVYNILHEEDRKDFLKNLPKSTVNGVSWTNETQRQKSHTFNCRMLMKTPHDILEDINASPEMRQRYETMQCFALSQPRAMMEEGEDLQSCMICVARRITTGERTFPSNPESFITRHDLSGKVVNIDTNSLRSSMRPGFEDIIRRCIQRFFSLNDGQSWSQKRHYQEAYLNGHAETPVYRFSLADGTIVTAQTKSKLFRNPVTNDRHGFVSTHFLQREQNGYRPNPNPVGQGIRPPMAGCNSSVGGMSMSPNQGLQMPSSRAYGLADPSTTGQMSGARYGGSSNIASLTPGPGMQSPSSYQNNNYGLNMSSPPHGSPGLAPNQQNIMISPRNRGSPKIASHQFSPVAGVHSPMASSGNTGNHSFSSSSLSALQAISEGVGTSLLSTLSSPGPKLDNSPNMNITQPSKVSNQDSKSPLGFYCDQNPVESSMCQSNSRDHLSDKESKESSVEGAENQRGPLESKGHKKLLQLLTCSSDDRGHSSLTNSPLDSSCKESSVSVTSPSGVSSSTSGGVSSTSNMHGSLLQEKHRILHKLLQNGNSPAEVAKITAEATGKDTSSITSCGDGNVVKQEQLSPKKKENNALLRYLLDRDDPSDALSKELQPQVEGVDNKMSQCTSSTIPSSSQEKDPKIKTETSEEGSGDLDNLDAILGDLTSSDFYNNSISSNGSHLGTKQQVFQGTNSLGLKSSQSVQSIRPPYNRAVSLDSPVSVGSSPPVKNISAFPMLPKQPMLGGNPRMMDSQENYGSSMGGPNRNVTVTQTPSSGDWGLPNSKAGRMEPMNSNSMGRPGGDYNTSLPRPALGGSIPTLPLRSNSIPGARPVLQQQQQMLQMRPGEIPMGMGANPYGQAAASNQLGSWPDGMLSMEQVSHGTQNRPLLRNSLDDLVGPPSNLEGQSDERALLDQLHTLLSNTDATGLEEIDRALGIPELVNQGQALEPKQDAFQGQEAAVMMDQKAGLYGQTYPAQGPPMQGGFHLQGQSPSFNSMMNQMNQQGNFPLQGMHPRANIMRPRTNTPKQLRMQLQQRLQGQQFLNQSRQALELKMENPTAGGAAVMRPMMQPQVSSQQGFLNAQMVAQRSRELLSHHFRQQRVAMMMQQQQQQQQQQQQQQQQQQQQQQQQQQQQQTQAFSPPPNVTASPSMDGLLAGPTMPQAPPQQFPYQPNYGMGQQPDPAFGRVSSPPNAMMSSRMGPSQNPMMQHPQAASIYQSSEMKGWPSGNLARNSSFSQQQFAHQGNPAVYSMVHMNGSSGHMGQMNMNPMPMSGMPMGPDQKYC
Steroidogenic factor 1 (Homo sapiens), sequence (Q13285 whole entry, looked up, the tested form may be a part): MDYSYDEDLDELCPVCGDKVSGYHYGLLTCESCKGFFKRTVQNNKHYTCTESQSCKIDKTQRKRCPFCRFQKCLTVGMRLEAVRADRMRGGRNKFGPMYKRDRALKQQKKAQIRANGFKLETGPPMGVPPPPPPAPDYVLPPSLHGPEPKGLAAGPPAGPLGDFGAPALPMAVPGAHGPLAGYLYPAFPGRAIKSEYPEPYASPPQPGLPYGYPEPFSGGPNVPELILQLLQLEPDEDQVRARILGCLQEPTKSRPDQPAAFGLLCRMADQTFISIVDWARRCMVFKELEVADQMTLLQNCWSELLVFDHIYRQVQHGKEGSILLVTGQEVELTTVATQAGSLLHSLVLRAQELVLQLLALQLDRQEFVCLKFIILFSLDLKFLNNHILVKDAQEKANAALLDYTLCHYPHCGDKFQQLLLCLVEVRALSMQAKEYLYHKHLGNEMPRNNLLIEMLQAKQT
COUP transcription factor 2 (Homo sapiens), sequence (P24468 whole entry, looked up): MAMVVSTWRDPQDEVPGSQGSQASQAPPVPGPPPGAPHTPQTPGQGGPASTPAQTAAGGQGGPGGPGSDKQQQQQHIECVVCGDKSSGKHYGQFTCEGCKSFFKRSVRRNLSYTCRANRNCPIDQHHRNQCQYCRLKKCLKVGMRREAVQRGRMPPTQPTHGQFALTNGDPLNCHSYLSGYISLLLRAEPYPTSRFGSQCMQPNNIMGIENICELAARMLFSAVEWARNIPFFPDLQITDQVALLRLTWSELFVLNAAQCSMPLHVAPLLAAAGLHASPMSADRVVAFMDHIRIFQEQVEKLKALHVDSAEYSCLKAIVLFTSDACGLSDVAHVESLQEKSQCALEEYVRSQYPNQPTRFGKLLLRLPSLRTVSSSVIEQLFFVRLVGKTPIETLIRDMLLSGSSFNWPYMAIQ

In the case of `NC(=O)c1cn(C2OC(CO)C(O)C2O)c2ncnc(N)c12` (stereo not drawn), the inhibition in assay [1] is 96.2% (active) and 97.7% (active); in assay [2], 97.7% (active) and 97.3% (active); in assay [3] it was 90% (active) and 90.1% (active); in [4] it was 97.9% (active) and 96% (active); in assay [5] it was 94.2% (active) and 95% (active); in assay [6], 109% (active) and 110% (active). Also, the inhibition in [7] is 96.8% (active) and 98% (active); in assay [8] it was 95.5% (active) and 97.3% (active); in [9], 65% (active) and 66.1% (active); in [10], 67.3% (active) and 73.3% (active).
Turning to `CCC1CN2CCc3cc(OC)c(OC)cc3C2CC1CC1NCCc2c1[nH]c1ccc(O)cc21` (stereo not drawn), the inhibition is 98% (active) in assay [1]; 96.7% (active) in assay [2]; 95.4% (active) in assay [3]; 95.9% (active) in assay [4]; 95.7% (active) in [5]; 110% (active) in [6]. Also, the inhibition is 98.3% (active) in assay [7], 98.7% (active) in assay [8], 78.1% (active) in [9] and 73.4% (active) in assay [10].
With `O=C1NC2C(=CC(O)C(O)C2O)c2cc3c(c(O)c21)OCO3` (stereo not drawn), the inhibition is 97.4% (active) in [1]; 96.1% (active) in assay [2]; 94.7% (active) in [3]; 94.7% (active) in [4]; 95.7% (active) in assay [5]; 109% (active) in [6]. The inhibition is 98% (active) in assay [7], 96% (active) in [8], 79.3% (active) in assay [9] and 75.6% (active) in assay [10].
Consider `CC1CCOC(=O)C=CC=CC(=O)OC2CC3OC4C5OC5(C)C(O)CC4(COC(=O)C1O)C2(C)C31CO1` (stereo not drawn), for which the inhibition was 98.8% (active) in assay [1]; 97.3% (active) in assay [2]; 97.2% (active) in assay [3]; 97.1% (active) in [4]; 80.4% (active) in assay [9]; 75.2% (active) in assay [10].
As for `O=C1NC2C(=CC(O)C(O)C2O)c2cc3c(cc21)OCO3` (stereo not drawn), the inhibition in assay [1] was 97.1% (active); in assay [2], 96.6% (active); in assay [3], 88.5% (active); in assay [4] it was 96.3% (active); in [5], 94% (active); in assay [6], 109% (active). Besides, the inhibition in assay [7] was 96.7% (active); in [8] it was 95.6% (active); in assay [9] it was 73.8% (active); in [10], 76.2% (active).
As to `CCOc1ccc(-c2cc(C)[n+](CCN(CC)CC)c(-c3ccc(OCC)cc3)c2)cc1`, the inhibition in assay [1] was 68.1% (active); in assay [2], 80.8% (active); in assay [3], 67.7% (active); in assay [4] it was 81.7% (active); in assay [5], 73.6% (active); in [6], 105% (active). Also, the inhibition in [7] is 93.8% (active); in assay [8], 90% (active); in [11] it was 19.5% (active); in [12] it was 62% (active).
Consider `CC1=CC2OC3CC4OC(=O)C=CC=CC(C(C)O)OCC(O)C(C)CC(=O)OCC2(CC1O)C4(C)C31CO1` (stereo not drawn), for which the inhibition in [1] is 98.7% (active); in assay [2], 98.2% (active); in assay [3], 97.4% (active); in assay [4], 97.9% (active); in assay [5] it was 96.3% (active); in assay [6], 108% (active). Further, the inhibition is 96% (active) in assay [7], 97.5% (active) in assay [8], 79.8% (active) in assay [9] and 70.1% (active) in [10].
Consider `C=Cc1cc(OC)c2c(c1)c(=O)oc1c2cc(OC)c2c(O)ccc(C3OC(C)C(O)C(C)(O)C3O)c21` (stereo not drawn), for which the inhibition in assay [1] was 46.1% (active); in assay [2], 88.3% (active); in assay [3], -23.3%; in assay [4] it was 88% (active); in assay [9] it was 42.7% (active); in [10], -166%.
Take `C[C@]12CC[C@H]3[C@@H](CC[C@]4(O)C[C@@H](O)CC[C@]34C=O)[C@@]1(O)CC[C@@H]2C1=CC(=O)OC1`: the inhibition in assay [1] was 92.8% (active); in assay [2], 81.1% (active); in assay [3], 46.8% (active); in assay [4], 79.7% (active); in [6], 110% (active); in assay [7], 98.7% (active).
Take `CCC(C)C1NC(=O)C(NC(=O)C(CC(C)C)N(C)C(=O)C2CCCN2C(=O)C(C)O)C(C)OC(=O)C(Cc2ccc(OC)cc2)N(C)C(=O)C2CCCN2C(=O)C(CC(C)C)NC(=O)[C@H](C)C(=O)[C@H](C(C)C)OC(=O)CC1O` (stereo partly drawn): the inhibition was 99.5% (active) in [1]; 98.2% (active) in assay [2]; 98.5% (active) in assay [3]; 98.1% (active) in [4]; 96.4% (active) in assay [5]; 111% (active) in assay [6]. The inhibition in assay [7] is 98.4% (active); in assay [8], 99% (active); in [9], 82.2% (active); in assay [10] it was 79.6% (active).
Take `CC(=O)OC1CC2(O)C3CCC4CC(O)CCC4(C)C3CCC2(C)C1C1=CC(=O)OC1` (stereo not drawn): the inhibition in assay [1] was 95.9% (active); in assay [2] it was 84.3% (active); in assay [3] it was 71.4% (active); in assay [4], 83.3% (active); in assay [5], 96.5% (active); in assay [6], 111% (active). The inhibition in [7] is 98.7% (active); in assay [8] it was 91.9% (active); in [9], 65.2% (active); in assay [10], 45.1%.
Take `O=C1NC2C(O)C(O)C(O)C(O)C2c2cc3c(c(O)c21)OCO3` (stereo not drawn): the inhibition in [1] is 97.3% (active); in [2], 96% (active); in assay [3] it was 93.4% (active); in assay [4], 95% (active); in assay [5], 96.4% (active); in assay [6], 109% (active). Moreover, the inhibition in assay [7] was 97.7% (active); in assay [8], 98.6% (active); in assay [9] it was 79.7% (active); in assay [10], 75.7% (active).
For the molecule `CC(=O)OC[C@]12CCC(C)=C[C@H]1O[C@@H]1[C@H](O)[C@@H](OC(C)=O)[C@@]2(C)[C@]12CO2`, the inhibition in [1] was 98.8% (active); in [2] it was 97.9% (active); in [3] it was 98% (active); in assay [4], 97.8% (active); in assay [5] it was 96% (active); in assay [6], 109% (active). Further, the inhibition in assay [7] was 98% (active); in [8], 97.1% (active); in assay [9], 78.3% (active); in assay [10], 73% (active).
Consider `COc1ccc(-n2nnnc2C(c2cc3ccccc3o2)N2CCC(n3c(=O)[nH]c4ccccc43)CC2)cc1` (stereo not drawn), for which the inhibition was -5.69% in [1]; 5.58% in assay [2]; 0.21% in [3]; 6.66% in assay [4]; 39.6% (active) in assay [5]; 36.4% in [6]. The inhibition was 45.7% (active) in assay [7], 35.3% (active) in assay [8], 49.7% (active) in [9] and 22.9% in assay [10].
